{"source": "PubChem BioAssay (Tox21)", "note": "Active and inactive are the calls of the source. Where a call stands in place of a potency, no number is given. Calls follow the shape of the dose curve; as a rule, active = well fitted curve in the direction sought with a large enough effect in the repeat runs; inconclusive = weak or mixed curves; inactive = flat fitted curve, though single readings scatter."}
{"experiment": "qHTS assay to test for compound auto fluorescence at 535 nm (green) in HEK293 cell free culture (AID 720682)", "conditions": "cell-free medium, green autofluorescence 485/535 nm; series mostly up to 46 µM", "excerpt": "U.S. Tox21 Program National Center for Advancing Translational Sciences [NCATS] NIH Chemical Genomics Center [NCGC] U.S. Environmental Protection Agency [EPA] National Institutes of Environmental Health Sciences [NIEHS] National Toxicology Program [NTP] U.S. Food and Drug Administration [FDA] Tox21 Assay Overview: Compound auto fluorescence often interferes with screening of the compound library against various biological targets and signaling pathways. Some of these compounds may have fluorophoric properties. Such properties may interfere with the assay outputs resulting in false positives and/or negatives. To decrease such complications and ensure the compound activities are relevant in terms of biological response, the Tox21 10K compound library was screened for auto fluorescence. From the fluorophores used as reporter signals in our screening assays, the auto fluorescence equivalencies of compounds against three fluorophores have been evaluated: Triamterene, Fluorescein and Rose Bengal sodium for blue, green and red fluorescence, respectively. The fluorescence intensities were measured using Excitation/Emission wavelengths at 405/460nm, 485/535nm and 540/590nm for blue, green and red labels, respectively. This assay includes the green fluorescence data.\nTox21 Assay Protocol Summary: 5 uL of culture medium (DMEM containing 10% FBS) per well was dispensed into black wall/clear bottom 1536-well plates using a Multidrop Combi Dispenser (ThermoFisher Scientific, Waltham, MA). After 23 nL compound or DMSO vehicle was transferred into assay plate by a pintool work station (Kalypsys, San Diego, CA), fluorescence intensities in the assay plates were measured by an Envision (PerkinElmer, Shelton, CT) plate reader using three labels for measuring blue, green and red fluorescence at […] 460, 535 and 590nm respectively."}
{"smiles": "CC(=O)O[C@H]1CC[C@H]2[C@@H]3CCC4=CC(=O)CCC4=C3C=C[C@]12C", "Potency": "inactive"}
{"smiles": "O=C(O)/C=C/C(=O)O", "Potency": "inactive"}
{"smiles": "CC(=O)OC1CN2CCC1CC2", "note": "(stereo not given)", "Potency": "inactive"}
{"smiles": "CCCCCCCCCC(=O)O[C@H]1CC[C@H]2[C@@H]3CCC4=CC(=O)CC[C@]4(C)[C@H]3CC[C@]12C", "Potency": "inactive"}
{"smiles": "CN1[C@@H]2CC[C@H]1CC(OC1c3ccccc3CCc3ccccc31)C2", "note": "(stereo not given in full)", "Potency": "inactive"}
{"smiles": "CCCCNCC(O)c1ccc(O)cc1", "note": "(stereo not given)", "Potency": "inactive"}
{"smiles": "CCN(CC)C(=O)N[C@H]1C[C@@H]2c3cccc4[nH]cc(c34)C[C@H]2N(C)C1", "Potency": "inactive"}
{"smiles": "CO[C@H]1[C@@H](O)C[C@H](O[C@H]2[C@@H](O)C[C@H](O[C@H]3[C@@H](O)C[C@H](O[C@H]4CC[C@@]5(C)[C@H](CC[C@@H]6[C@@H]5C[C@@H](O)[C@]5(C)[C@@H](C7=CC(=O)OC7)CC[C@]65O)C4)O[C@@H]3C)O[C@@H]2C)O[C@@H]1C", "Potency": "inactive"}
{"smiles": "Cc1ccccc1-n1c(CF)nc2ccc(N)cc2c1=O", "Potency": "inactive"}
{"smiles": "Clc1ccccc1-c1ccccc1Cl", "Potency": "inactive"}
{"smiles": "CCC1(c2cnc[nH]2)Cc2ccccc2C1", "Potency": "inactive"}
{"smiles": "Oc1c(Cl)cc(Cl)cc1Cl", "Potency": "inactive"}
{"smiles": "C[C@@H]1[C@H]2Cc3ccc(O)cc3[C@]1(C)CCN2C", "Potency": "inactive"}
{"smiles": "CC(C)[C@@]1(NC(=O)[C@@H]2C[C@@H]3c4cccc5[nH]cc(c45)C[C@H]3N(C)C2)O[C@@]2(O)[C@@H]3CCCN3C(=O)[C@H](Cc3ccccc3)N2C1=O", "Potency": "inactive"}
{"smiles": "O=C(C[C@@H]1NCCC[C@H]1O)Cn1cnc2cc(Br)c(Cl)cc2c1=O", "Potency": "inactive"}
{"smiles": "CCNC(C)Cc1cccc(C(F)(F)F)c1", "note": "(stereo not given)", "Potency": "inactive"}
{"smiles": "C[N+]1(C)[C@@H]2CC[C@H]1CC(OC(=O)c1c[nH]c3ccccc13)C2", "note": "(stereo not given in full)", "Potency": "inactive"}
{"smiles": "c1ccc2c(c1)Sc1ccccc1N2CC1CN2CCC1CC2", "note": "(stereo not given)", "Potency": "inactive"}
{"smiles": "CCCCCCC(=O)O[C@H]1CC[C@H]2[C@@H]3CC[C@H]4CC(=O)C=C(C)[C@]4(C)[C@H]3CC[C@]12C", "Potency": "inactive"}
{"smiles": "CCCC(C)C1(CC)C(=O)NC(=O)NC1=O", "note": "(stereo not given)", "Potency": "inactive"}
{"smiles": "Cc1ccc(O)cc1C", "Potency": "inactive"}
{"smiles": "COc1ccc2c(c1)C13CCCC[C@@H]1C(C2)N(C)CC3", "note": "(stereo not given in full)", "Potency": "inactive"}
{"smiles": "CC(C)(O)[C@@H]1[C@H]2OC(=O)[C@@H]1[C@]1(O)C[C@H]3O[C@]34C(=O)O[C@H]2[C@]14C", "Potency": "inactive"}
{"smiles": "C[C@@H]1[C@@H]2Cc3ccc(O)cc3[C@@]1(C)CCN2CCc1ccccc1", "Potency": "inactive"}
{"smiles": "CCC1(C)CC(=O)NC(=O)C1", "Potency": "inactive"}
{"smiles": "C[C@@H]1[C@@H]2Cc3ccc(O)cc3[C@@]1(C)CCN2CC1CC1", "Potency": "inactive"}
{"smiles": "O=C1CN(O)C(c2ccccc2)=c2cc(Cl)ccc2=N1", "Potency": "inactive"}
{"smiles": "CC(C)C[C@H]1C(=O)N2CCC[C@H]2[C@]2(O)O[C@](NC(=O)[C@@H]3C[C@@H]4c5cccc6[nH]cc(c56)C[C@H]4N(C)C3)(C(C)C)C(=O)N12", "Potency": "inactive"}
{"smiles": "c1cc2c(c(NC3=NCCN3)c1)CCCC2", "Potency": "inactive"}
{"smiles": "CN[C@@H](C)Cc1ccccc1", "Potency": "inactive"}
{"smiles": "CCCCCN(C)CCC(O)(P(=O)(O)O)P(=O)(O)O", "Potency": "inactive"}
{"smiles": "C[C@@H](Cc1ccccc1)NCCC(c1ccccc1)c1ccccc1", "Potency": "inactive"}
{"smiles": "O=C(CS(=O)C(c1ccccc1)c1ccccc1)NO", "note": "(stereo not given)", "Potency": "inactive"}
{"smiles": "COC(=O)[C@H]1[C@@H](OC(=O)c2ccccc2)C[C@@H]2CC[C@H]1N2C", "Potency": "inactive"}
{"smiles": "CN(C)CCCCCCN(C)C", "note": "(tested in a mixture with another compound)", "Potency": "inactive"}
{"smiles": "Cc1nnc2n1-c1ccc(Cl)cc1C(c1ccccc1Cl)=NC2", "Potency": "inactive"}
{"smiles": "CC(=O)Oc1ccc2c3c1O[C@H]1[C@@H](OC(C)=O)C=C[C@H]4[C@@H](C2)N(C)CC[C@@]341", "Potency": "inactive"}
{"smiles": "CCCCC[C@@H](O)C1C(=O)OC(C)[C@H](O)/C=C/C=C/C=C/C=C/C=C(\\C)C(O)C(O)C(O)C[C@H](O)C[C@H](O)C[C@H](O)C[C@H](O)C[C@@H]1O", "note": "(stereo not given in full)", "Potency": "inactive"}
{"smiles": "CCOC(=O)C(O)(c1ccc(Cl)cc1)c1ccc(Cl)cc1", "Potency": "inactive"}
{"smiles": "O=C1CCCCC1CN1CCCCC1", "note": "(stereo not given)", "Potency": "inactive"}
